# Source: PubChem BioAssay (Johns Hopkins Ion Channel Center)
# The list is not random: actives were taken first. Their share in the collection is about 2.3%.
# CHT block: inhibits the human high affinity choline transporter | B-score at 10 µM | hit rate 0.86% among 310,000 | CHT-expressing cells, membrane potential dye, choline response; hits give low values | Q9GZV3 | AID 488975;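 active = B-score over 3 SD under the library average, and starting fluorescence ratio not unusually high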;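 note: choline stimulus applied at its EC90 after an EC20 pre-addition; B-score computed on integrated fluorescence ratio after choline addition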
# Target sequence (Q9GZV3 whole entry, looked up): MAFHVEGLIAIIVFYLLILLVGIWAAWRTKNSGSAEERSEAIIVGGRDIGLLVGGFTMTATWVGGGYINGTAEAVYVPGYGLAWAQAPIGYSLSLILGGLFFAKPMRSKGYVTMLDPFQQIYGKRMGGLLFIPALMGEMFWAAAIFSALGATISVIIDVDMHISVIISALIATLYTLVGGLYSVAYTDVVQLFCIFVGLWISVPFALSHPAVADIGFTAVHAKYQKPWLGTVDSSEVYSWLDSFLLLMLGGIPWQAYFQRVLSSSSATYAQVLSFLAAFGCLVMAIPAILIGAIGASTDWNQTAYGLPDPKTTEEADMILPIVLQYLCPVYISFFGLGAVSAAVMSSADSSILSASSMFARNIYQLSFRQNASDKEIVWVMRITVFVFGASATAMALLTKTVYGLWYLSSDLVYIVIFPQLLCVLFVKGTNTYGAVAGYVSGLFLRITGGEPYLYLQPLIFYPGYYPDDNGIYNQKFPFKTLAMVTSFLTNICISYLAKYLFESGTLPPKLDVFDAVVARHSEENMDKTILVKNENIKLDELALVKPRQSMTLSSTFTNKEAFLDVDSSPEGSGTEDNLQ
# CHT allo act: allosteric activators of human choline transporter CHT; CHT-expressing cells, membrane potential dye, choline EC20; hits give high values; LV-AA mutant CHT in HEK293 cells; B-score at 10 µM; hit rate 0.49% among 310,000; AID 488977;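 active = initial fluorescence not abnormally high and integrated response B-score, plate-corrected, over 3 SD above library mean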
# ANO1 block: blocks the mouse calcium-activated chloride channel TMEM16A. Q8BHY3. HEK293 TMEM16A/YFP iodide influx fluorescence, ionomycin. normalized B-score (activity score, 25-100; higher = stronger inhibition) at 10 µM. hit rate 1.2% among 310,000;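 active = ratio plate-corrected score three or more library SD toward inhibition, starting fluorescence score within five deviations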;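 note: score derived from kinetic fluorescence span divided by baseline fluorescence per well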
# TMEM16A act: activators or potentiators of mouse TMEM16A chloride channel; AID 623877; HEK293 TMEM16A/YFP-H148Q/I152L, iodide quench fluorescence; hits give low values; B-score at 10 µM; Q8BHY3; hit rate 0.3% among 340,000;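 active = fluorescence-ratio B-score plate-corrected deviation score at least 3 library SD below zero, with starting fluorescence score within 5 deviations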;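 note: channel opened by trigger with iodide after compound preincubation; score built on the fluorescence ratio of max minus min over baseline; more negative score means more quench and so TMEM16A activation or potentiation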
# CHT block conf: human CHT inhibition, confirmatory screen; hit rate 70% among 2,400; CHT activity remaining % of control (hits give low values), % at 10 µM; CHT-expressing cells, choline membrane potential dye; LV-to-AA substituted CHT, HEK293 cells; shares compounds with CHT block; AID 493221;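 active = choline transporter activity left, mean of duplicates at 10 µM, below buffer-only control mean minus 3 SD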;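 note: depolarization triggered by choline at its EC90 following an EC20 pre-addition; 0% = hemicholinium-3 full block and 100% = buffer-only control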
# HEK293 CHT ctr: counter-screen for CHT inhibitors: effect in parental HEK293 cells. AID 493222. membrane potential dye, choline response; active = decrease or increase beyond buffer ±3SD. shares compounds with CHT block. hit rate 4% among 2,400. membrane potential ratio readout (active if shifted either direction beyond buffer ±3SD; no single direction) at 10 µM;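 note: parental cells lack the transporter so any hit is non-specific; ratio is peak minus trough fluorescence over baseline after EC90 choline challenge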
# Starred values were filed as active, the others as inactive; i = inactive; / = no result shown.
SMILES,CHT block,CHT allo act,ANO1 block,TMEM16A act,CHT block conf,HEK293 CHT ctr
Cc1no[n+]([O-])c1COc1cccc(/C=C2\N=C(c3ccccc3)OC2=O)c1,i,i,i,i,/,/
CC(C)Cc1nc2oc3c(Cl)ncnc3c2c2c1CCCC2,i,i,i,i,/,/
CC(=O)c1cccc(OCC(=O)Nc2ccccc2N2CCOCC2)c1,/,/,/,i,/,/
Fc1ccc(-c2cc3nc(-c4ccccc4)cc(N4CCOCC4)n3n2)cc1,i,i,i,i,/,/
O=C(NNC(=S)NC(=O)c1sc2ccccc2c1Cl)c1ccc(Cl)cc1,-7.3*,i,100*,-9.3*,32%*,i
Cc1sc2nc(SCCN(C)C)n(-c3ccccc3)c(=O)c2c1-c1ccc(F)cc1,-5.9*,i,i,i,26%*,i
Cn1cnc2c(cnn2C)c1=O,/,/,/,i,/,/
CSCCC(NC(=O)c1ccccc1)C(=O)Nc1ccc(C)cc1 (configuration not stated),-7.5*,i,i,i,70%*,i
CN(C)c1ccc(/C=C2\SC(N3CCCCC3)=NC2=O)cc1,i,i,i,i,/,/
O=C(NNc1cc(Cl)cc(Cl)c1)c1cccs1,-6.1*,i,i,i,43%*,i
CCNc1nc2[nH]c(=O)c3c(c2s1)OC(N)=C(C#N)C3c1ccc(C)cc1 (configuration not stated),-5*,i,i,i,67%*,i
CCN(c1ccccc1)S(=O)(=O)c1ccc(F)c(C(=O)O)c1,i,i,i,i,/,/
COc1ccc(Nc2nc(C)c(-c3ccccc3)s2)cc1,-8.5*,i,i,i,i,i
O=C(Nc1cccc([N+](=O)[O-])c1)C(=O)N1CCCCC1,-5*,i,i,i,i,i
CCCn1c(SCC(=O)c2cc(C)n(-c3ccc4c(c3)OCO4)c2C)n[nH]c1=O,-5.5*,i,i,i,i,i
Cc1cc(C)cc(COc2ccc3c(C)c(CC(=O)O)c(=O)oc3c2C)c1,i,i,i,i,/,/
CCCNC(=O)c1ccc(COc2ccc(C)cc2)o1,-5*,i,i,i,52%*,i
COc1ccc(N2CCN(C(=O)COC(=O)c3ccc(OC(F)F)cc3)CC2)cc1,/,/,/,i,/,/
CCOc1cc(/C=N/NC(=O)c2ccc(CN3CCOCC3)cc2)ccc1OC,-9*,i,i,i,i,i
COc1cccc(CNc2ccc(N3CCCCC3)cc2)c1OC,-15*,i,i,i,12%*,i
COc1cc(OC)cc(C(=O)NC(=S)NNC(=O)[C@H]2C[C@@H]2c2ccccc2)c1,-6.8*,i,100*,i,53%*,i
COc1ccc(C(=O)C[n+]2ccc3c(c2)nc(-c2ccccc2)n3C)cc1,i,i,i,i,/,/
COC(=O)C(Oc1ccc2c(-c3ccc(OC)cc3)cc(=O)oc2c1)c1ccccc1 (configuration not stated),-6.2*,i,i,i,i,i
CC(C)c1nc2oc3c(N(C)CCO)ncnc3c2c2c1CCC2,-5.7*,i,i,i,i,i
CC(C)(C)NCC(O)COc1c(F)cc(Br)cc1F (configuration not stated),i,i,i,i,/,/
SMILES,CHT block,CHT allo act,ANO1 block,TMEM16A act,CHT block conf,HEK293 CHT ctr
N#CCCN(C(=O)COC(=O)CCc1c[nH]c2ccccc12)c1ccccc1,i,i,i,i,/,/
Cc1ccc(S(=O)(=O)NCCC(=O)NC(C)CCc2ccccc2)cc1 (configuration not stated),-5.1*,i,i,i,50%*,i
[O-][N+]1=c2ccc(Nc3ccccc3)cc2=NC12CCCCC2,i,i,i,i,/,/
O=C(O)c1ccc(-c2nc(-c3ccccc3)c(-c3cccs3)[nH]2)cc1,i,i,i,i,/,/
COc1ccc(-c2cc(C(=O)NNC(=O)c3csc(N4CCOCC4)n3)c3ccccc3n2)cc1,i,i,i,i,/,/
CC(C)(C)Nc1nc(Cl)nc(N(C#N)CN2C(=O)c3ccccc3S2(=O)=O)n1,-5.6*,i,i,i,57%*,i
CCOC(=O)/C(C(N)=NCC(C)C)=C(/O)c1ccccc1,i,i,i,i,/,/
CC(OC(=O)c1cccc(S(=O)(=O)N2CCOCC2)c1)C(=O)NC1CCCCC1C (configuration not stated),/,/,/,i,/,/
COc1ccc(Cl)cc1NC(=O)CN(C)C(=O)CCNC(=O)c1ccccc1OC,/,/,/,i,/,/
CCCCc1nc(NCCO)c(C#N)c2c1CCCC2,-5.9*,i,i,i,i,i
CCOc1ncccc1C(=O)OCC(=O)NCc1ccc(C(=O)OC)cc1,/,/,/,i,/,/
CCn1cc(C(=O)NCCCN(CC(C)C)CC(C)C)c(=O)c2cc(S(=O)(=O)N(C)C3CCCCC3)ccc21,i,i,i,-13*,/,/
COc1ccccc1C(=O)OCC(=O)Nc1ccc(OC(F)F)cc1,i,i,i,i,/,/
Cn1c2ccccc2n2c(=O)cc(-c3ccccc3)c(C#N)c12,i,i,i,i,/,/
c1ccc(CCNc2c3c(nc4ncnn24)CCC3)cc1,-7.1*,i,i,i,44%*,i
Cc1cc(N2CCCCC2)nc2ccccc12,i,i,i,i,/,/
CCN(CC(=O)NC1CCS(=O)(=O)C1)S(=O)(=O)c1ccc(Cl)cc1C(F)(F)F (configuration not stated),i,i,i,i,/,/
COc1ccc(CNc2ncc(-c3ccccc3)n2C)cc1,-5.5*,i,i,i,57%*,i
CC[C@]12c3[nH]c4ccc(OC)cc4c3CCN1C(=O)C(CC(=O)NCCCOC)C[C@@H]2C(=O)N1CCN(C(=O)c2ccco2)CC1 (some centres not stated),/,/,/,i,/,/
CC1CCCCN1C(=O)NC1CC(=O)N(c2ccc3c(c2)OCCO3)C1 (configuration not stated),i,i,i,i,/,/
CC1CCCCC1NC(=O)c1ccc(S(=O)(=O)NCC2CCCO2)cc1 (configuration not stated),-12*,i,i,i,11%*,i
CC(Oc1ccc(Cl)cc1)C(=O)NNC(=S)NC(=O)c1ccco1 (configuration not stated),-6.5*,i,i,i,58%*,i
COc1cccc(OCC(O)CN2CCN(CCN3C(=O)c4cccc5cccc(c45)C3=O)CC2)c1 (configuration not stated),i,i,i,i,/,/
